Pol eta inh-1: inhibitors of human DNA polymerase eta; actives 1.2% (n = 390,000); recombinant Pol eta, fluorescent DNA replication assay; Potency, µM (titrated, usually from 114 µM), without a hit: top-dose activity change, negative = inhibition, hits mostly inhibitors; Q9Y253; AID 588591; further: on the % scale 0 is the no-effect control and ±100 the full control effect
Target sequence (Q9Y253 whole entry, looked up): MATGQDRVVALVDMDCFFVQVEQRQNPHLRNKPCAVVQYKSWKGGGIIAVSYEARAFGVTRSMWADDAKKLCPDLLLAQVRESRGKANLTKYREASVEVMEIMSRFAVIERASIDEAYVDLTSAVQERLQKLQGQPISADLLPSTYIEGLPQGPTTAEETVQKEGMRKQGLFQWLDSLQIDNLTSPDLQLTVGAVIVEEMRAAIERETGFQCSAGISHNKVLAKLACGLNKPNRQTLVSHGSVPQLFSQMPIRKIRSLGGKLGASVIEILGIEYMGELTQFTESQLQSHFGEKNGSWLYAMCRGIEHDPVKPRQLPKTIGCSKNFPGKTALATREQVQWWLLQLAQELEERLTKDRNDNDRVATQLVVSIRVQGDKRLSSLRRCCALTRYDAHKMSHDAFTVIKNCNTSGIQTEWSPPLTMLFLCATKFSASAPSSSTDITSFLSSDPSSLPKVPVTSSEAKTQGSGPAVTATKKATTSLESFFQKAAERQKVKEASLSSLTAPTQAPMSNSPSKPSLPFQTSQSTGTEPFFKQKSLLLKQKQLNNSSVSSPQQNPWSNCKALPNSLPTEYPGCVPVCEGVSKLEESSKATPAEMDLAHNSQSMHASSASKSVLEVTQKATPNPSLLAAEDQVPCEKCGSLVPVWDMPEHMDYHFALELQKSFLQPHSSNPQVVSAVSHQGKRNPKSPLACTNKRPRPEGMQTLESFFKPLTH
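Pol eta at 10 nM preincubated with compounds 15 min at room temperature; reaction started with fluorescent substrate (50 nM final) and read kinetically at 0 and 10 min.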
Pol iota inh: DNA polymerase iota (human) inhibition | Potency, µM (highest dose often 115 µM), for the others: at the top dose activity, negative = inhibition, hits mostly inhibitors | actives 1% (n = 390,000) | AID 588590 | Q9UNA4 | Pol iota fluorescent replication assay, 10 min
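Pol iota at 10 nM preincubated 15 min with compounds at room temperature; reaction started with fluorescent substrate, 50 nM final. Fluorescence read kinetically at 0 and 10 min; buffer-only wells as negative control.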
POLB inh: DNA polymerase beta (human) inhibition; Pol beta primer extension/strand displacement, fluorescence kinetic; actives 1.3% (n = 340,000); AID 485314; Potency, µM (series often up to 114 µM), for inactives: at the top dose activity change, negative = inhibition, actives largely listed as inhibitors; P06746; further: on the % scale 0 is the no-effect control and ±100 the full control effect
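Curves were derived by four-parameter Hill fits of normalized qHTS data. The kinetic fluorescent primer-extension read was taken at 0 and 10 min after 50 nM substrate, following a 15 min room-temperature preincubation of 10 nM enzyme with compounds.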
FEN1 inh-1: inhibitors of human flap endonuclease 1; P39748; Recombinant FEN1 flap cleavage, fluorescence, 15 min; Potency, µM (top dose mostly 114 µM), inactives show at the top dose activity change, negative = inhibition, usual class: inhibitors; actives 0.35% (n = 390,000); further: on the % scale 0 is the no-effect control and ±100 the full control effect; nearly all actives have a fitted effect of over 65% in size
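Recombinant FEN1 (10 nM) was preincubated with pin-transferred compounds for 15 min at room temperature, then flap DNA substrate (50 nM final) was added. Plates were read at 0 and 15 min, and normalized concentration–response data were fitted to a four-parameter Hill equation.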
WRN helicase inh-1: inhibitors of human WRN helicase; Potency, µM (series often up to 114 µM), inactives show at the highest dose activity change, negative = inhibition, actives largely listed as inhibitors; actives 0.46% (n = 360,000); Q14191; WRN helicase unwinding, fluorescent forked duplex, kinetic; further: on the % scale 0 is the no-effect control and ±100 the full control effect; nearly all actives have a fitted effect of over 55% in size
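Primary qHTS, 1536-well format. 20 nM WRN + compound, 15 min RT; start with 100 nM forked fluorophore/quencher duplex, 2 mM ATP (final); kinetic read ex 525/em 598 nm.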
Pol kappa inh-1: DNA polymerase kappa (human) inhibition. Q9UBT6. Potency, µM (highest dose often 107 µM), for inactives: top-dose activity, negative = inhibition, hits mostly inhibitors. purified Pol kappa, fluorescent DNA synthesis assay, 10 min. actives 0.53% (n = 400,000). AID 588579; further: on the % scale 0 is the no-effect control and ±100 the full control effect
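Kinetic fluorescence readout at 0 and 10 min followed reaction start with substrate at 50 nM final. Beforehand, enzyme (10 nM Pol kappa) stood 15 min with compound at room temperature; buffer-only wells were negative controls.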
TbPGK inh: validation of Trypanosoma brucei phosphoglycerate kinase inhibitors | shares compounds with Pol kappa inh-1 | TbPGK coupled GAPDH assay, Kinase-Glo luminescence | Potency, µM (highest dose often 57.5 µM), inactives show at the top dose activity change, negative = inhibition, hits mostly inhibitors | actives 79% (n = 500); further: on the % scale 0 is the no-effect control and ±100 the full control effect; nearly all actives have a fitted effect of over 65% in size
POLI cherry-pick: Inhibitors of human DNA polymerase iota, confirmation | shares compounds with Pol kappa inh-1 | actives 77% (n = 1,500) | Pol iota primer extension, TAMRA/BHQ fluorescence | Potency, µM, usual class: inhibitors | AID 720496
Pol kappa inh-2: confirmation of human DNA polymerase kappa inhibitors | shares compounds with Pol eta inh-1 | purified Pol-kappa, fluorescent strand-displacement substrate | Potency, µM, actives largely listed as inhibitors | actives 76% (n = 920)
Pol eta inh-2: confirmation of human DNA polymerase eta inhibitors; shares compounds with Pol eta inh-1; Pol eta primer extension, TAMRA/BHQ fluorescence, 10 min; Potency, µM, actives largely listed as inhibitors; actives 64% (n = 2,600); AID 720502
FEN1 inh-2: FEN1 inhibition, cherry-pick retest. shares compounds with FEN1 inh-1. FEN1 flap cleavage, TAMRA/BHQ2 fluorogenic DNA substrate. Potency, µM, usual class: inhibitors. actives 79% (n = 880). AID 720498; further: nearly all actives have a fitted effect of over 60% in size
WRN helicase inh-2: WRN helicase inhibition, cherry-pick retest | AID 720497 | Potency, µM (series often up to 57.1 µM), inactives show top-dose activity, negative = inhibition, most hits filed as inhibitors | shares compounds with WRN helicase inh-1 | actives 63% (n = 610) | WRN helicase DNA unwinding, fluorescence kinetic; further: nearly all actives have a fitted effect of over 65% in size
TO DNA binding: binds DNA, flagged in WRN inhibitor counterscreen | thiazole orange DNA binding displacement, fluorescence | actives 10% (n = 610) | shares compounds with WRN helicase inh-1 | Potency, µM (highest dose often 57.1 µM), for the others: top-dose activity change, negative = inhibition, most hits filed as inhibitors;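 further: drop in dye fluorescence marks compound binding to DNA; on the % scale 0 is the no-effect control and ±100 the full control effect; nearly all actives have a fitted effect of over 60% in size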
BLM helicase inh: blocks human BLM helicase in WRN counterscreen; AID 720503; Recombinant BLM helicase DNA unwinding, red fluorescence; actives 60% (n = 610); Potency, µM (titrated, usually from 57.1 µM), without a hit: at the top dose activity change, negative = inhibition, most hits filed as inhibitors; shares compounds with WRN helicase inh-1; further: nearly all actives have a fitted effect of over 60% in size
Starred values were filed as active, the others as inactive; ? = inconclusive; nt = no result given; [ ] = another dose, or the depositor's remark. Only some compounds are listed: those with a hit (about 2.4% of all), similar ones and a draw of the others. The call rests on the fitted dose curve; in most records, active means well fitted curve in the direction sought with a large enough effect; inconclusive means small, poorly fitted or top-dose-only effect, or another doubt; inactive means no such curve, though single readings can be large; an effect the other way counts as inactive or inconclusive. Potency means the concentration at half of the fitted maximal effect.

SMILES	Pol eta inh-1	Pol iota inh	POLB inh	FEN1 inh-1	WRN helicase inh-1	Pol kappa inh-1	POLI cherry-pick	Pol eta inh-2	FEN1 inh-2	WRN helicase inh-2	TO DNA binding	BLM helicase inh	others
NS(=O)(=O)c1cc(C(=O)NC2CCSc3ccccc32)ccc1Cl (centres undefined)	-100%	1.3µM*	0.32µM*	2.8µM*	0.84µM*	0.79µM*	0.6*	0.6*	3.8*	0.54µM*	-21%	0.27µM*	TbPGK inh=0.15µM*;Pol kappa inh-2=0.27*
Cc1cc(C)cc(C(=O)N(C)[C@H](Cc2ccc(-c3ccccc3)cc2)C(=O)N[C@@H](Cc2c[nH]c3ccccc23)C(=O)O)c1	nt	nt	nt	nt	nt	15%[60.1 µM]	nt	nt	nt	nt	nt	nt
COc1ccc(-c2nn(C)c3sc(C(=O)Nc4cc(OC)c(OC)c(OC)c4)cc23)cc1OC	40µM*	22µM*	45µM*	10µM*	nt	50µM*	38*	60*	7.6*	9.6µM*	?	11µM*
O=C(O)c1ccc2c(c1)C(=O)/C(=C\c1ccco1)C2=O	3.5µM*	6.3µM*	2.2µM*	?	25µM*	8.9µM*	30*	8.5*	27*	?	22µM*	-10%	Pol kappa inh-2=2.7*
O=C(O)CSc1cc(NS(=O)(=O)c2ccc(Cl)cc2)c2ccccc2c1O	20µM*	3.2µM*	79µM*	35µM*	13µM*	-18%	84*	76*	76*	?	-12%	?	Pol kappa inh-2=67*
COCCN(C(=O)COC(=O)c1cc2c(s1)CCC2)c1c(N)n(Cc2ccccc2)c(=O)[nH]c1=O	0.71µM*	3.2µM*	nt	40µM*	8.9µM*	4.5µM*	1.9*	2.1*	76*	2.2µM*	?	0.43µM*	TbPGK inh=0.82µM*
Cc1ccc(C2c3[nH]c4ccccc4c3CCN2C(=O)CCc2ccccc2)cc1 (centres undefined)	-10%	-10%	12%	?	nt	-4%[60.1 µM]	nt	nt	nt	nt	nt	nt
Cc1ccc(-c2cc(C(F)(F)F)n3nc(-c4ccc(Cl)cc4)cc3n2)cc1	-9%	29%	-4%	4%	nt	-28%	nt	nt	nt	nt	nt	nt
O=C(NCc1ccccc1C(F)(F)F)c1cccc2c1C(=O)c1ccc(N3CCC(N4CCCCC4)CC3)cc1S2(=O)=O	?	nt	nt	nt	124%	nt	?	60*	76*	nt	nt	nt
O=C(O)CC(C(=O)O)N1C(=O)/C(=C/C=C/c2ccco2)SC1=S (centres undefined)	0.89µM*	1.6µM*	0.79µM*	?	10µM*	-96%	5.3*	3*	11*	3.8µM*	3.8µM*	4.8µM*	TbPGK inh=2.9µM*
